Test results published in PubChem BioAssay (NCI).
Values joined by “and” are separate entries in the source; they are usually repeats but may differ in a detail not shown here. Equal entries are not always repeated. Compounds without any hit were thinned out: in the full panel of roughly 83,000, 20% have a hit.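 Cell lines were cultured in 96-well plates, exposed to a single compound concentration, and assessed for percent growth 48 hours later.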 Active and inactive are the calls of the source. The calls were made as follows: active = growth percent below 10; inactive = the rest. Where a SMILES comes first, the peptide text is derived from it. The star is where a group is joined. Trt = c1ccc(C(c2ccccc2)(c2ccccc2)*)cc1; Cbz = O=C(OCc1ccccc1)*

What was measured:
Experiment in all cases: NCI-60 one-dose screen, 48 h (100 = growth as untreated, 0 = no growth, -100 = all killed)
Conditions in all cases: 10 µM unless noted
RPMI-8226 leukemia = system: RPMI-8226 leukemia
OVCAR-8 ovarian = system: OVCAR-8 ovarian
OVCAR-5 ovarian = system: OVCAR-5 ovarian
OVCAR-4 ovarian = system: OVCAR-4 ovarian
IGROV1 ovarian = system: IGROV1 ovarian
OVCAR-3 ovarian = system: OVCAR-3 ovarian
HS 578T breast = system: HS 578T breast
NCI/ADR-RES ovarian = system: NCI/ADR-RES ovarian
SK-OV-3 ovarian = system: SK-OV-3 ovarian

Measured: growth

C1=C(c2ccccc2)C(c2ccc(OCCN3CCCCC3)cc2)Oc2ccccc21 (stereo not drawn)
inactive: RPMI-8226 leukemia 15.5% | OVCAR-8 ovarian 77% | OVCAR-5 ovarian 72.4% | OVCAR-4 ovarian 64% | IGROV1 ovarian 44.2% | OVCAR-3 ovarian 65.6% | HS 578T breast 75.6% | NCI/ADR-RES ovarian 68.4%

COc1cc(NS(C)(=O)=O)ccc1Nc1c2ccccc2nc2ccccc12
active: HS 578T breast -6.75% [2.5 µM]
inactive: RPMI-8226 leukemia 11.3% [2.5 µM] | OVCAR-8 ovarian 28.8% and 23.2% and 27.8% | OVCAR-5 ovarian 46.8% [2.5 µM] | OVCAR-4 ovarian 87.8% [2.5 µM] | IGROV1 ovarian 48.6% [2.5 µM] | OVCAR-3 ovarian 58.7% [2.5 µM]

O=C1c2cccnc2-c2nccc3c2c1nc1cc(Br)ccc13
active: RPMI-8226 leukemia -49.7% and -22.2% | OVCAR-8 ovarian -41.9% | OVCAR-4 ovarian -54.2% and -85.3% | SK-OV-3 ovarian -10.1% and -96% | IGROV1 ovarian -77.6% and -77.5% | HS 578T breast -74% and -32.9% | NCI/ADR-RES ovarian -50.7% and -38.1%
32.3% (inactive) and -53% (active): OVCAR-5 ovarian

CN(Cc1cnc2nc(N)nc(N)c2n1)c1ccc(C(=O)NC(CCC(=O)O)C(=O)O)cc1 (stereo not drawn)
inactive: RPMI-8226 leukemia 37.3% | OVCAR-8 ovarian 24% | OVCAR-5 ovarian 44.9% | OVCAR-4 ovarian 61.3% | SK-OV-3 ovarian 59.3% | IGROV1 ovarian 31.2% | OVCAR-3 ovarian 37.8% | HS 578T breast 76.6% | NCI/ADR-RES ovarian 26.7%

CN(C)C(=O)SC1=C(c2c(Cl)cccc2Cl)C(=O)c2ccccc21
inactive: OVCAR-8 ovarian 51.7% | OVCAR-5 ovarian 106% | SK-OV-3 ovarian 110% | IGROV1 ovarian 119% | HS 578T breast 21.4% | NCI/ADR-RES ovarian 99.1%
active: RPMI-8226 leukemia -2.59% | OVCAR-4 ovarian -11.6%

CCCCCCC(C)c1ccccc1O (stereo not drawn) (tested in a mixture with another compound)
inactive: RPMI-8226 leukemia 95.6% | OVCAR-8 ovarian 110% | OVCAR-5 ovarian 104% | IGROV1 ovarian 111% | HS 578T breast 101% | NCI/ADR-RES ovarian 98.6%

NC1=CC(=O)c2ccccc2C1=O
inactive: RPMI-8226 leukemia 81.7% | OVCAR-8 ovarian 85.3% | OVCAR-5 ovarian 110% | OVCAR-4 ovarian 87.7% | SK-OV-3 ovarian 92.3% | IGROV1 ovarian 90.8% | OVCAR-3 ovarian 82.6% | HS 578T breast 71.6% | NCI/ADR-RES ovarian 88.6%

O=C(/C=C/c1cccc(Cl)c1)c1ccccc1
inactive: OVCAR-8 ovarian 88.2% and 79.9% | OVCAR-5 ovarian 97.9% and 95.6% | OVCAR-4 ovarian 97.8% and 92.9% | SK-OV-3 ovarian 109% and 98.5% | IGROV1 ovarian 93.7% and 71.8% | HS 578T breast 108% and 107%
active: RPMI-8226 leukemia -30.6% and 0.877%

CNc1ccc2c(c1)c1ccccc1n2C
inactive: RPMI-8226 leukemia 110% | OVCAR-8 ovarian 100% | OVCAR-5 ovarian 112% | OVCAR-4 ovarian 108% | IGROV1 ovarian 109% | HS 578T breast 118%

O=C(/C=C/C=C/c1ccccc1)c1ccco1
inactive: RPMI-8226 leukemia 10.8% | OVCAR-8 ovarian 89.1% | OVCAR-5 ovarian 108% | OVCAR-4 ovarian 78.7% | SK-OV-3 ovarian 105% | IGROV1 ovarian 64.8% | OVCAR-3 ovarian 85.6% | HS 578T breast 62.6% | NCI/ADR-RES ovarian 91.3%

CCN(CC)CC(C)(C)C(=O)/C=C/c1ccc(Cl)c(Cl)c1
active: RPMI-8226 leukemia 2.2% | OVCAR-8 ovarian -21.6% | OVCAR-5 ovarian -43.1% | IGROV1 ovarian -7.68% | OVCAR-3 ovarian -66.3% | NCI/ADR-RES ovarian -12.6%
inactive: OVCAR-4 ovarian 30.3% | HS 578T breast 10.2%

N[C@H](C(=O)O)[C@@H]1CC(Cl)=NO1
inactive: RPMI-8226 leukemia 28.9% [20 µM] | OVCAR-8 ovarian 30.3% [20 µM] | OVCAR-5 ovarian 28.4% [20 µM] | OVCAR-4 ovarian 48.1% [20 µM] | IGROV1 ovarian 10.8% [20 µM] | HS 578T breast 27.2% [20 µM]

O=C1NC(=O)/C(=C/C=C/c2ccccc2)S1
active: IGROV1 ovarian -6.36%
inactive: RPMI-8226 leukemia 38.8% | OVCAR-8 ovarian 43.1% | OVCAR-5 ovarian 92.5% | OVCAR-4 ovarian 70.1% | HS 578T breast 93.3% | NCI/ADR-RES ovarian 42.9%

c1ccc2c(c1)Nc1cc3ccccc3cc1N2
inactive: RPMI-8226 leukemia 18.8% | OVCAR-8 ovarian 29.5% | OVCAR-5 ovarian 69.7% | OVCAR-4 ovarian 32.6% | SK-OV-3 ovarian 63.6% | IGROV1 ovarian 50.6% | HS 578T breast 53.4% | NCI/ADR-RES ovarian 30.5%

COC(=O)C(CSC(c1ccccc1)(c1ccccc1)c1ccccc1)NC(=O)C(CC(N)=O)NC(=O)OCc1ccccc1 (stereo not drawn) (Cbz-Asn-Cys(Trt)-OMe; configuration not given here)
active: RPMI-8226 leukemia 2.8% | OVCAR-3 ovarian -5.78% | HS 578T breast -20.4%
inactive: OVCAR-8 ovarian 13.1% | OVCAR-5 ovarian 67% | OVCAR-4 ovarian 39.5% | IGROV1 ovarian 48.6% | NCI/ADR-RES ovarian 63.2%

Oc1c(Cl)c2ccccc2c2ccccc12
inactive: RPMI-8226 leukemia 102% | OVCAR-8 ovarian 98.4% | OVCAR-5 ovarian 129% | OVCAR-4 ovarian 98.1% | SK-OV-3 ovarian 111% | IGROV1 ovarian 117% | OVCAR-3 ovarian 107% | NCI/ADR-RES ovarian 67.6%

COC(=O)c1nc(=S)[nH]c(C(=O)OC)c1C(=O)c1ccc2ccccc2c1
inactive: RPMI-8226 leukemia 103% | OVCAR-8 ovarian 107% | OVCAR-5 ovarian 101% | OVCAR-4 ovarian 96.9% | SK-OV-3 ovarian 101% | IGROV1 ovarian 98.5% | OVCAR-3 ovarian 109% | HS 578T breast 103% | NCI/ADR-RES ovarian 106%

CCCCCCCCCCCCCCCCN(CC)CC
active: RPMI-8226 leukemia -60.1% | OVCAR-8 ovarian -38.3% | OVCAR-5 ovarian -57.3% | OVCAR-4 ovarian -6.38% | IGROV1 ovarian -90.5% | OVCAR-3 ovarian -58.6% | HS 578T breast -25.1% | NCI/ADR-RES ovarian -71.1%

CCN(CC)CCOc1ccc(-c2nc3cc(Cl)ccc3s2)cc1
inactive: OVCAR-8 ovarian 40.9% | OVCAR-4 ovarian 58.5% | SK-OV-3 ovarian 59.9%
active: RPMI-8226 leukemia -12.2% | OVCAR-5 ovarian -0.127% | IGROV1 ovarian -27.3% | HS 578T breast -29.2%

NC(=S)N/N=C\c1nccc2c(C(F)(F)C(F)(F)C(F)(F)F)cccc12
inactive: OVCAR-5 ovarian 42.3% | HS 578T breast 50.7%
active: RPMI-8226 leukemia -11% | OVCAR-8 ovarian -0.116% | SK-OV-3 ovarian -21.8% | IGROV1 ovarian 5.98% | OVCAR-3 ovarian 4.2% | NCI/ADR-RES ovarian -11.6%

O=C(O)c1ccc2c3c(ncnc13)-c1ccccc1C2=O
inactive: RPMI-8226 leukemia 87.1% | OVCAR-8 ovarian 79.9% | OVCAR-5 ovarian 116% | OVCAR-4 ovarian 91.7% | SK-OV-3 ovarian 98% | IGROV1 ovarian 83.4% | OVCAR-3 ovarian 83.4% | NCI/ADR-RES ovarian 76.9%
active: HS 578T breast 5.48%

CCOC(=O)/C=C/c1ccc([N+](=O)[O-])o1
inactive: RPMI-8226 leukemia 74.7% | OVCAR-8 ovarian 11.4% | OVCAR-5 ovarian 75% | OVCAR-4 ovarian 97.4% | IGROV1 ovarian 77.5% | HS 578T breast 98.1% | NCI/ADR-RES ovarian 50.6%

O=[N+]([O-])c1ccc2c(N=Nc3ccc4ccccc4c3O)c(O)cc(S(=O)(=O)O)c2c1
inactive: RPMI-8226 leukemia 96.8% | OVCAR-8 ovarian 70.5% | OVCAR-5 ovarian 106% | OVCAR-4 ovarian 63% | IGROV1 ovarian 61.7% | HS 578T breast 105%

CC(C)(C)c1ccc(O)c(C2CCCCC2)c1
inactive: RPMI-8226 leukemia 83% | OVCAR-8 ovarian 96.3% | OVCAR-5 ovarian 101% | OVCAR-4 ovarian 101% | IGROV1 ovarian 137% | OVCAR-3 ovarian 110% | NCI/ADR-RES ovarian 117%
